About 7,900 targets were measured; listed, in parts, are those with a hit and a random draw of the rest. About 0.6% of all pairs of compound and target were hits.
Experiments:
Assay in all cases: log2 fold change, soluble protein after heating vs DMSO (PISA); higher = thermal stabilisation; K562 cells, 10 uM, 30 min; active = over 0.2 and 3.5 SD of the protein, either way, in both replicates (recomputed)
bafetinib = compound: Cc1ccc(NC(=O)c2ccc(CN3CC[C@H](N(C)C)C3)c(C(F)(F)F)c2)cc1Nc1nccc(-c2cncnc2)n1 [bafetinib]
Procedure, shortened: (§1)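 Soluble protein was quantified by TMTpro 16plex LC-MS/MS after channel sums were equalised. It was obtained as the supernatant after 21,000xg for 90 min from pooled aliquots of K562 cells (2×10^6 cells/mL, 10 μM compound, 30 min) heated for 3 min across 48°C-58°C and extracted in PBS with 0.5% NP-40 at 4°C. Thermal stability values are relative to control samples and come from duplicates. They are given as log2 fold changes.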

[1] = compound: Cc1cccc(CC(=O)N2CCc3c2ccc(-c2cn(C)c4ncnc(N)c24)c3F)n1
Procedure, shortened: as §1

nilotinib = compound: Cc1cn(-c2cc(NC(=O)c3ccc(C)c(Nc4nccc(-c5cccnc5)n4)c3)cc(C(F)(F)F)c2)cn1 [nilotinib]
Procedure, shortened: as §1

[2] = compound: Cc1nc(Nc2n[nH]c3c2CN(C(=O)N[C@H](CN(C)C)c2ccccc2)C3(C)C)c2sccc2n1
Procedure, shortened: as §1

dasatinib = compound: Cc1nc(Nc2ncc(C(=O)Nc3c(C)cccc3Cl)s2)cc(N2CCN(CCO)CC2)n1 [dasatinib]
Procedure, shortened: as §1

[3] = compound: Cc1ncc(-c2ccnc(Nc3ccc(S(C)(=O)=O)cc3)n2)n1C(C)C
Procedure, shortened: as §1

[4] = compound: Cn1cc(-c2ccc3c(c2)CCN3C(=O)Cc2cccc(C(F)(F)F)c2)c2c(N)ncnc21
Procedure, shortened: as §1

[5] = compound: Cn1cc(-c2ccc3nnc(C(F)(F)c4ccc5ncccc5c4)n3n2)cn1
Procedure, shortened: as §1

tipifarnib = compound: Cn1cncc1[C@@](N)(c1ccc(Cl)cc1)c1ccc2c(c1)c(-c1cccc(Cl)c1)cc(=O)n2C [tipifarnib]
Procedure, shortened: as §1

mubritinib = compound: FC(F)(F)c1ccc(/C=C/c2nc(COc3ccc(CCCCn4ccnn4)cc3)co2)cc1 [mubritinib]
Procedure, shortened: as §1

[6] = compound: NC(=O)Nc1cc(-c2cccc(F)c2)sc1C(=O)N[C@H]1CCCNC1
Procedure, shortened: as §1

[7] = compound: NC(=O)c1cnc(N[C@@H]2CCCC[C@@H]2N)nc1Nc1cccc(-n2nccn2)c1
Procedure, shortened: as §1

[8] = compound: NC1(c2ccc(-c3nc4ccn5c(=O)[nH]nc5c4cc3-c3ccccc3)cc2)CCC1
Procedure, shortened: as §1

[9] = compound: NCC(=O)Nc1ccc(-n2nc(C(F)(F)F)cc2-c2ccc3c(ccc4ccccc43)c2)cc1
Procedure, shortened: as §1

entinostat = compound: Nc1ccccc1NC(=O)c1ccc(CNC(=O)OCc2cccnc2)cc1 [entinostat]
Procedure, shortened: as §1

vorinostat = compound: O=C(CCCCCCC(=O)Nc1ccccc1)NO [vorinostat]
Procedure, shortened: as §1

citarinostat = compound: O=C(CCCCCCNC(=O)c1cnc(N(c2ccccc2)c2ccccc2Cl)nc1)NO [citarinostat]
Procedure, shortened: as §1

silmitasertib = compound: O=C(O)c1ccc2c(c1)nc(Nc1cccc(Cl)c1)c1ccncc12 [silmitasertib]
Procedure, shortened: as §1

[10] = compound: O=C1NC(=O)C(c2cnc3ccccn23)=C1c1cn2c3c(cc(F)cc13)CN(C(=O)N1CCCCC1)CC2
Procedure, shortened: as §1

[11] = compound: c1cc(OCCN2CCCCC2)cc(-c2n[nH]c3ccc(-c4nnc[nH]4)cc23)c1
Procedure, shortened: as §1

Measured: log2 fold change

LMBRD1 (UniProt Q9NUN5)
Chain of UniProt Q9NUN5 (Q9NUN5 whole entry, looked up): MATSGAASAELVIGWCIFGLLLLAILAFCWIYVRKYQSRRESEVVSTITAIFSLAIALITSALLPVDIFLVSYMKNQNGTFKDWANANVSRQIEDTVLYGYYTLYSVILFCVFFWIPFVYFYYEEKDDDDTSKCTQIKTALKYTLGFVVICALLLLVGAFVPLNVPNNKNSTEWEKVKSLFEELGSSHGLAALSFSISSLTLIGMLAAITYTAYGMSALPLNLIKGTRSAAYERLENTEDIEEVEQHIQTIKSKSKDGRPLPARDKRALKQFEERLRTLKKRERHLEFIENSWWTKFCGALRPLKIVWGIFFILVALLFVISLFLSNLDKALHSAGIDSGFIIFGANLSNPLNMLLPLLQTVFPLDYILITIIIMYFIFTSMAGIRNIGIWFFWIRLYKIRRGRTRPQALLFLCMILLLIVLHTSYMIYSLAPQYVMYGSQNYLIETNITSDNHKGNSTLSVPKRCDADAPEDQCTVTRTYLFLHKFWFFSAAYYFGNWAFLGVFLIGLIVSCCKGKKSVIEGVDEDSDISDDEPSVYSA
inactive: bafetinib -0.065 | [1] 0.01 | nilotinib -0.006 | [2] -0.062 | dasatinib 0.064 | [3] 0.026 | [4] -0.139 | [5] 0.014 | tipifarnib -0.156 | mubritinib 0.08 | [6] 0.006 | [7] 0.046 | [8] -0.243 | [9] -0.162 | entinostat 0.099 | vorinostat 0.048 | citarinostat 0.048 | silmitasertib -0.028 | [10] -0.003 | [11] 0.049

MARK3 (UniProt P27448)
Chain of UniProt P27448 (P27448 whole entry, looked up): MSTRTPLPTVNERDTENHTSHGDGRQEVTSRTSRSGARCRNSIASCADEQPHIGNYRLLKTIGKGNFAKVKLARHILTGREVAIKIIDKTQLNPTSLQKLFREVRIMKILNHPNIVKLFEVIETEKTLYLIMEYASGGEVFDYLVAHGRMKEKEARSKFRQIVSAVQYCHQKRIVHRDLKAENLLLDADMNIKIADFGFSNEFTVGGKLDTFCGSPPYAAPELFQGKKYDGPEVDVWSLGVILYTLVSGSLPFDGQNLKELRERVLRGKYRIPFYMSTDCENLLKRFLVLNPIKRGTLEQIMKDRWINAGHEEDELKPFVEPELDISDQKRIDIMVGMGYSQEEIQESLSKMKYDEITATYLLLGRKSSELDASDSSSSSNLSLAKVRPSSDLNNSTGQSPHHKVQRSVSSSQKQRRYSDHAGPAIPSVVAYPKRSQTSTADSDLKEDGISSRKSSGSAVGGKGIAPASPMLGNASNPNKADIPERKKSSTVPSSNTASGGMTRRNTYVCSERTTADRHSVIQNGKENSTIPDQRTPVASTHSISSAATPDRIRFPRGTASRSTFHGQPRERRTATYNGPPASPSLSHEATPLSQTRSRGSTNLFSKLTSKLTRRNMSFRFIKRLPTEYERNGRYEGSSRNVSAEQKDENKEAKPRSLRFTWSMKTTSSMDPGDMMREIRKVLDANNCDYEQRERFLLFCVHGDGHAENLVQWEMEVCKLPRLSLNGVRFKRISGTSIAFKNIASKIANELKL
active: [2] -0.718
inactive: bafetinib 0.033 | [1] 0.108 | nilotinib -0.125 | dasatinib -0.104 | [3] -0.11 | [4] -0.062 | [5] -0.046 | tipifarnib -0.013 | mubritinib -0.075 | [6] -0.125 | [7] -0.181 | [8] -0.006 | [9] -0.113 | entinostat 0.064 | vorinostat 0.139 | citarinostat 0.103 | silmitasertib -0.02 | [10] -0.017 | [11] -0.317

MED25 isoform 3 (UniProt Q71SY5)
Chain of UniProt Q71SY5 (Q71SY5 whole entry, looked up): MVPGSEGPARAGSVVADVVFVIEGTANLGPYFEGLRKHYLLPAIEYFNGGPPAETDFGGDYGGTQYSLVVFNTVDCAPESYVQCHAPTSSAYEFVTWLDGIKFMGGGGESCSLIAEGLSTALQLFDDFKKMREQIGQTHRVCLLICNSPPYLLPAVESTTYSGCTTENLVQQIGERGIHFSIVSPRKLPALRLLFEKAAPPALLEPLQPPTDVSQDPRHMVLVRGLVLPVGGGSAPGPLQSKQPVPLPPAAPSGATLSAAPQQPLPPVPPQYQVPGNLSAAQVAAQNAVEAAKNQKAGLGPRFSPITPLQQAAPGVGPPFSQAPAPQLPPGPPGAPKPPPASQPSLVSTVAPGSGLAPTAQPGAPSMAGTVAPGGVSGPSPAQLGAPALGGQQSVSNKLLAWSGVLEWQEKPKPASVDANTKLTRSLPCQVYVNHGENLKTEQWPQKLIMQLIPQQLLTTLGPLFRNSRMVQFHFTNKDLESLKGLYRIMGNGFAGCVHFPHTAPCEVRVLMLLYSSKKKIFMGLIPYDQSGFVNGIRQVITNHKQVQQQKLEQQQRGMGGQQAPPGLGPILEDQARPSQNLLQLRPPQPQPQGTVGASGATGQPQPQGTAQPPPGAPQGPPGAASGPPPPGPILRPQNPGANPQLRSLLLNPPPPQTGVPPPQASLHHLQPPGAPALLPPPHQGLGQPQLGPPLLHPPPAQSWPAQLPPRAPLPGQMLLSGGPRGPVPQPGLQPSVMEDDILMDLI
active: [8] -0.591
inactive: bafetinib 0.09 | [1] 0.217 | nilotinib -0.013 | [2] 0.003 | dasatinib -0.049 | [3] -0.09 | [4] -0.071 | [5] 0.076 | tipifarnib 0.054 | mubritinib -0.308 | [6] -0.016 | [7] -0.021 | [9] 0.064 | entinostat 0.065 | vorinostat -0.349 | citarinostat 0.052 | silmitasertib 0.174 | [11] -0.148

LMNB1 (UniProt P20700)
Chain of UniProt P20700 (P20700 whole entry, looked up): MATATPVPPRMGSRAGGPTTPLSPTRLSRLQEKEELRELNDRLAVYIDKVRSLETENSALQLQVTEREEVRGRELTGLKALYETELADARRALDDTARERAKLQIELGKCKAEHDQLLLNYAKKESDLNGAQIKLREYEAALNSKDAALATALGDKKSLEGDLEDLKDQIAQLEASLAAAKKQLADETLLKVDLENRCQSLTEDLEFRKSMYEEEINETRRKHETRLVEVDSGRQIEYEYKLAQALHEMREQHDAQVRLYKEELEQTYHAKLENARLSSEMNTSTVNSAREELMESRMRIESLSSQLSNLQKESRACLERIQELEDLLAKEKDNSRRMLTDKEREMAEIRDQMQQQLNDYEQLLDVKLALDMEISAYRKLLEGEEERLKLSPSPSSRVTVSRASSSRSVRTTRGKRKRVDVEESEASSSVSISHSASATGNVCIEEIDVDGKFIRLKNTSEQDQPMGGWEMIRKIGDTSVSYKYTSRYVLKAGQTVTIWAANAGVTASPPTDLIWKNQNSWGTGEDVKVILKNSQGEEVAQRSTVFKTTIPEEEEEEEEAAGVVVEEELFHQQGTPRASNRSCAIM
inactive: bafetinib -0.089 | [1] -0.004 | nilotinib 0.037 | [2] -0.11 | dasatinib 0.092 | [3] -0.117 | [4] -0.059 | [5] -0.074 | tipifarnib 0.105 | mubritinib -0.069 | [6] 0.094 | [7] -0.073 | [8] 0.078 | [9] -0.018 | entinostat 0.024 | vorinostat -0.029 | citarinostat 0.033 | silmitasertib 0.097 | [10] -0.105 | [11] -0.072

LUZP1 (UniProt Q86V48)
Chain of UniProt Q86V48 (Q86V48 whole entry, looked up): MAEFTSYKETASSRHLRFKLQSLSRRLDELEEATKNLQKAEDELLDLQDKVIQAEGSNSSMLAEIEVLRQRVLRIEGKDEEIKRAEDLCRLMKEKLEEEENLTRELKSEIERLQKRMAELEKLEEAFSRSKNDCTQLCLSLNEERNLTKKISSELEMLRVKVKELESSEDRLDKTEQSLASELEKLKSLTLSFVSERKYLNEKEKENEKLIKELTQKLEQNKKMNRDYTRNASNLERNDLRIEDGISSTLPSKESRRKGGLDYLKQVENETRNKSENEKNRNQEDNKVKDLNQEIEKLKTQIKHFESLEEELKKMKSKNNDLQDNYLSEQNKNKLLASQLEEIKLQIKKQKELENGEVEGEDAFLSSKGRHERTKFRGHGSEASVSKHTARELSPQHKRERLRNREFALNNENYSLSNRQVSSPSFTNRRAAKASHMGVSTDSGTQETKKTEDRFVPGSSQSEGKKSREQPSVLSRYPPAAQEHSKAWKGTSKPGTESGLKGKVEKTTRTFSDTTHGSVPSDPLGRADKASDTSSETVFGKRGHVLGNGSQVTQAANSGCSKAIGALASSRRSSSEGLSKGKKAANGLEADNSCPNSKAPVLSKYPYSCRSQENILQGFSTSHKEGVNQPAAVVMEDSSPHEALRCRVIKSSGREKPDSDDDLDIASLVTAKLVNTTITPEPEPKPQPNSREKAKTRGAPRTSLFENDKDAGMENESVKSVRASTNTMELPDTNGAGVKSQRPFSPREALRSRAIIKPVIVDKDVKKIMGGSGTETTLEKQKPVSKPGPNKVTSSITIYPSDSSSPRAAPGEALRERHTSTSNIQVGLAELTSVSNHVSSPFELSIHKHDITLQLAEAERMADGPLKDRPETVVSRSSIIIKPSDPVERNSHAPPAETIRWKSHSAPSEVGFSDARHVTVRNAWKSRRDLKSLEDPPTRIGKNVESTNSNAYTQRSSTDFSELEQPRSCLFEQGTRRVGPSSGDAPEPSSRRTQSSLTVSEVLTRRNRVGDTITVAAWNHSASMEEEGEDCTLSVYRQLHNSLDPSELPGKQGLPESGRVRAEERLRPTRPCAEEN
inactive: bafetinib -0.075 | [1] -0.028 | nilotinib -0.086 | [2] -0.35 | dasatinib 0.106 | [3] 0.21 | [4] -0.129 | [5] -0.104 | tipifarnib 0.186 | mubritinib -0.055 | [6] 0.055 | [7] 0.089 | [8] 0.087 | [9] 0.058 | entinostat -0.081 | vorinostat -0.119 | silmitasertib 0.114 | [10] 0.084

ILF3 isoform 7 (UniProt Q12906)
Chain of UniProt Q12906 (Q12906 whole entry, looked up): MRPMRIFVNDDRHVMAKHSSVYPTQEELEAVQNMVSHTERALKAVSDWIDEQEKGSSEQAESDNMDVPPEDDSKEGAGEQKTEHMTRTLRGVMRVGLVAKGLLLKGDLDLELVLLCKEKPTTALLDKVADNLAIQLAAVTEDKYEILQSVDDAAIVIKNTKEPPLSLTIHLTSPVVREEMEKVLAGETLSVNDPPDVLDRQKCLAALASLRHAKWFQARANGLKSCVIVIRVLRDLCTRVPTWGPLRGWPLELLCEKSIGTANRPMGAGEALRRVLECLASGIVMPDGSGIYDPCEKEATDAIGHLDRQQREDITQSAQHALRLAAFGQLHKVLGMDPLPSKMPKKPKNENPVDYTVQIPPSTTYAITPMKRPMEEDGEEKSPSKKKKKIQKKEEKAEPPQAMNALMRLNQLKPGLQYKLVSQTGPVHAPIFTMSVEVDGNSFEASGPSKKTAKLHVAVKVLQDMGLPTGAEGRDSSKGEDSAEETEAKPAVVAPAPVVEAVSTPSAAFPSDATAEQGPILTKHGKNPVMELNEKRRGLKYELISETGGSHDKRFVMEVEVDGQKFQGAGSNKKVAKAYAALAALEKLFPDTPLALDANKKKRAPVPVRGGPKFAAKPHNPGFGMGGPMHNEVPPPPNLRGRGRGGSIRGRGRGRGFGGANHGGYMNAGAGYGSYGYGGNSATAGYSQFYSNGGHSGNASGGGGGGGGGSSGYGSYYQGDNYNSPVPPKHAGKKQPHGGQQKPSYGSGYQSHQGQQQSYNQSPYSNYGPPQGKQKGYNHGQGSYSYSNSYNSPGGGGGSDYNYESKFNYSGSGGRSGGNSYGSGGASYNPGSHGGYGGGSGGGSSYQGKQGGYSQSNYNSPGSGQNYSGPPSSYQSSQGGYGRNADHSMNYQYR
inactive: bafetinib 0.082 | [1] -0.028 | nilotinib -0.02 | [2] 0.244 | dasatinib 0.155 | [3] 0.297 | [4] -0.179 | [5] -0.089 | tipifarnib 0.057 | mubritinib -0.031 | [6] -0.056 | [7] 0.055 | [8] 0.17 | [9] 0.107 | entinostat -0.083 | vorinostat -0.052 | citarinostat -0.053 | silmitasertib 0.189 | [10] 0.32 | [11] -0.105

LTN1 isoform 3 (UniProt O94822)
inactive: bafetinib -0.036 | [1] 0.039 | nilotinib -0.079 | [2] -0.031 | dasatinib -0.122 | [3] -0.052 | [4] -0.09 | [5] -0.042 | tipifarnib -0.151 | mubritinib -0.009 | [6] 0.024 | [7] -0.079 | [8] -0.125 | [9] -0.09 | entinostat 0.056 | vorinostat 0.148 | citarinostat 0.048 | silmitasertib 0.035 | [10] 0.037 | [11] -0.045

MAP1LC3B2 (UniProt A6NCE7)
inactive: bafetinib -0.044 | [1] -0.029 | nilotinib -0.006 | [2] -0.023 | dasatinib -0.024 | [3] 0.072 | [4] 0.019 | [5] -0.011 | tipifarnib 0.007 | mubritinib 0.018 | [6] -0.023 | [7] -0.022 | [8] -0.128 | [9] -0.085 | entinostat 0.012 | vorinostat -0.058 | citarinostat 0.046 | silmitasertib -0.015 | [10] -0.001 | [11] -0.103
